Experimental findings from PubChem BioAssay (NCI) are described below.

Where “and” joins values, the source holds several entries; their conditions need not be identical. Equal entries are not always repeated. Compounds without any hit were thinned out: in the full panel of roughly 79,000, 15% have a hit. The source holds several records for some structures; these can differ, active in one and inactive in another. Calls of active or inactive are those of the source. Cut-off read from the data, not from the text of the source: active = growth inhibition above about 70%; inactive = the rest.

A short description of assay [1]: NCI Yeast Anticancer Drug Screen. Data for the rad50 strain (AID 155).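 Note: 0% = growth of vehicle-only cultures of the same strain.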 As to conditions: S. cerevisiae rad50 strain growth inhibition, stronger effect = higher value. In short, it runs like this:
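A DNA repair-deficient yeast mutant serves as the test organism; compound-induced growth inhibition is calculated against vehicle-treated cells.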

Assay [2] can be described thus: NCI Yeast Anticancer Drug Screen. Data for the mec2-1 strain (AID 157). Particulars: S. cerevisiae mec2-1 strain, stronger effect = higher value. In short, it runs like this:
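Each compound was tested on mec2-1 yeast, a strain altered in DNA damage repair or cell cycle control. Growth inhibition is reported relative to vehicle.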

Assay [3] can be described thus: NCI Yeast Anticancer Drug Screen. Data for the sgs1 mgt1 strain (AID 161).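 Note: 0% = growth of cultures given vehicle only.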 Particulars: S. cerevisiae sgs1 mgt1 strain, stronger effect = higher value. In outline:
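Genetically altered yeast, compound exposure, growth inhibition relative to vehicle.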

A short description of assay [4]: NCI Yeast Anticancer Drug Screen. Data for the cln2 rad14 strain (AID 165).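 Note: 0% = growth equal to vehicle treated cultures.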 Particulars: S. cerevisiae cln2 rad14 strain, stronger effect = higher value. In outline: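 Test compounds were added to cln2 rad14 yeast cultures; inhibition of growth was then determined by comparison with vehicle treatment.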
The nature of assay [5]: NCI Yeast Anticancer Drug Screen. Data for the bub3 strain (AID 167). As to conditions: S. cerevisiae bub3 mutant strain, stronger effect = higher value. In outline:
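Inhibition values come from growth of compound-treated mutant yeast normalised to vehicle-treated controls.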

Assay [6] can be described thus: NCI Yeast Anticancer Drug Screen. Data for the mlh1 rad18 strain (AID 175). Particulars: S. cerevisiae mlh1 rad18 strain growth inhibition, stronger effect = higher value. In outline: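 Inhibition values reflect reduced growth of mutant yeast versus vehicle-treated controls following compound exposure; the mutations affect DNA damage repair.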
[7] abbreviates: at 5.0 µM (retest, dose inferred, filed as 0.5).
The mark [8] stands for this setting: at 50.0 µM (retest, dose inferred, filed as 5.0).

Take `N#CC(C#N)=Cc1cccc([N+](=O)[O-])c1`: the growth inhibition is 42% (inactive) in assay [1] (setting [7]); 89% (active) in assay [1] (setting [8]); -15.1% (inactive) and 98.2% (active) in assay [1] (at 50.0 µM); 29% (inactive) in assay [2] (setting [7]); 92% (active) in assay [2] (setting [8]); -11.1% (inactive) and 90.8% (active) in assay [2] (at 50.0 µM). For the same molecule, the growth inhibition is 13% (inactive) in assay [3] (setting [7]); 84% (active) in assay [3] (setting [8]); -24.4% (inactive) and 99.2% (active) in assay [3] (at 50.0 µM); 1% (inactive) in assay [4] (setting [7]); 28% (inactive) in assay [4] (setting [8]); -4.8% (inactive) and 93.7% (active) in assay [4] (at 50.0 µM). In addition, the growth inhibition was 9% (inactive) in assay [5] (setting [7]); 76% (active) in assay [5] (setting [8]); -8.45% (inactive) and 99.5% (active) in assay [5] (at 50.0 µM); 33% (inactive) in assay [6] (setting [7]); 92% (active) in assay [6] (setting [8]); -27.9% (inactive) and 97.8% (active) in assay [6] (at 50.0 µM).

Turning to `COC1OC(COC(C)=O)C(OC(C)=O)C(OC(C)=O)[CH]1[Hg][I]` (stereo not given), the growth inhibition in assay [1] (setting [7]) is 99% (active); in assay [1] (setting [8]), 99% (active); in assay [1] (at 50.0 µM), 99.2% (active); in assay [2] (setting [7]) it was 99% (active); in assay [2] (setting [8]), 99% (active); in assay [2] (at 50.0 µM), 99.6% (active). In addition, the growth inhibition in assay [3] (setting [7]) was 100% (active); in assay [3] (setting [8]), 100% (active); in assay [3] (at 50.0 µM) it was 99.6% (active); in assay [4] (setting [7]) it was 99% (active); in assay [4] (setting [8]) it was 99% (active); in assay [4] (at 50.0 µM), 98.9% (active). Besides, the growth inhibition in assay [5] (setting [7]) was 99% (active); in assay [5] (setting [8]) it was 99% (active); in assay [5] (at 50.0 µM) it was 99.3% (active); in assay [6] (setting [7]), 99% (active); in assay [6] (setting [8]), 99% (active); in assay [6] (at 50.0 µM), 99.2% (active).

For the molecule `COC1=CC(C)(C)C=C([Se][Se]C2=CC(C)(C)C=C(OC)C2=O)C1=O`, the growth inhibition in assay [1] (setting [7]) was 82% (active); in assay [1] (setting [8]) it was 79% (active); in assay [1] (at 50.0 µM) it was 83.5% (active); in assay [2] (setting [7]) it was 83% (active); in assay [2] (setting [8]) it was 76% (active); in assay [2] (at 50.0 µM), 88.9% (active). Moreover, the growth inhibition was 86% (active) in assay [3] (setting [7]); 87% (active) in assay [3] (setting [8]); 83% (active) in assay [3] (at 50.0 µM); 77% (active) in assay [4] (setting [7]); 75% (active) in assay [4] (setting [8]); 68.5% (inactive) in assay [4] (at 50.0 µM). Further, the growth inhibition in assay [5] (setting [7]) is 71% (active); in assay [5] (setting [8]) it was 61% (inactive); in assay [5] (at 50.0 µM), 64.7% (inactive); in assay [6] (setting [7]), 81% (active); in assay [6] (setting [8]), 79% (active); in assay [6] (at 50.0 µM), 85.5% (active).

With `C[C@]12CC[C@H]3[C@@H](C[C@@H](F)C4=CC(=O)CC[C@@]43C)[C@@H]1CC[C@@H]2O`, the growth inhibition in assay [1] (setting [7]) is 7% (inactive); in assay [1] (setting [8]), 46% (inactive); in assay [1] (at 50.0 µM), 56.2% (inactive); in assay [2] (setting [7]), 3% (inactive); in assay [2] (setting [8]) it was 58% (inactive); in assay [2] (at 50.0 µM), 7.4% (inactive). In addition, the growth inhibition in assay [3] (setting [7]) was 4% (inactive); in assay [3] (setting [8]), 93% (active); in assay [3] (at 50.0 µM) it was 56% (inactive); in assay [4] (setting [7]), -2% (inactive); in assay [4] (setting [8]) it was 30% (inactive); in assay [4] (at 50.0 µM), 6.75% (inactive). The growth inhibition in assay [5] (setting [7]) is 0% (inactive); in assay [5] (setting [8]), 80% (active); in assay [5] (at 50.0 µM) it was 34% (inactive); in assay [6] (setting [7]) it was 15% (inactive); in assay [6] (setting [8]) it was 86% (active); in assay [6] (at 50.0 µM) it was 30.1% (inactive).

In the case of `O=C1c2ccccc2-c2cccc3cccc1c23`, the growth inhibition is 3% (inactive) in assay [1] (setting [7]); -52% (inactive) in assay [1] (setting [8]); -13.8% (inactive) and 32.1% (inactive) in assay [1] (at 50.0 µM); -12% (inactive) in assay [2] (setting [7]); -26% (inactive) in assay [2] (setting [8]); 4.65% (inactive) and 0.55% (inactive) in assay [2] (at 50.0 µM). For the same molecule, the growth inhibition in assay [3] (setting [7]) is -9% (inactive); in assay [3] (setting [8]) it was -40% (inactive); in assay [3] (at 50.0 µM) it was -14.2% (inactive) and -19.6% (inactive); in assay [4] (setting [7]) it was -6% (inactive); in assay [4] (setting [8]), -17% (inactive); in assay [4] (at 50.0 µM), -0.75% (inactive) and 63.6% (inactive). Further, the growth inhibition in assay [5] (setting [7]) was -15% (inactive); in assay [5] (setting [8]), -88% (inactive); in assay [5] (at 50.0 µM), -2.35% (inactive) and 10.1% (inactive); in assay [6] (setting [7]), -1% (inactive); in assay [6] (setting [8]), -39% (inactive); in assay [6] (at 50.0 µM), -6.8% (inactive) and 24.3% (inactive).
